According to PubChem BioAssay (NCI):
Compounds without any hit were thinned out: in the full panel of roughly 83,000, 20% have a hit.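 Treatment: one concentration, 48 hours, 96-well format. Scoring: percent growth, with anything below 10 considered active.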 Activity calls are given as the source filed them.

Tests used:
Assay in all cases: NCI-60 one-dose screen, 48 h (100 = growth as untreated, 0 = no growth, -100 = all killed)
Settings in all cases: 10 µM unless noted
SR leukemia = test system: SR leukemia
RPMI-8226 leukemia = test system: RPMI-8226 leukemia
OVCAR-8 ovarian = test system: OVCAR-8 ovarian
OVCAR-5 ovarian = test system: OVCAR-5 ovarian
OVCAR-4 ovarian = test system: OVCAR-4 ovarian
SK-OV-3 ovarian = test system: SK-OV-3 ovarian
IGROV1 ovarian = test system: IGROV1 ovarian
OVCAR-3 ovarian = test system: OVCAR-3 ovarian
HS 578T breast = test system: HS 578T breast
NCI/ADR-RES ovarian = test system: NCI/ADR-RES ovarian
T-47D breast = test system: T-47D breast
BT-549 breast = test system: BT-549 breast
MDA-MB-435 melanoma = test system: MDA-MB-435 melanoma
SW-620 colon = test system: SW-620 colon
MCF7 breast = test system: MCF7 breast
HCT-116 colon = test system: HCT-116 colon
HCC-2998 colon = test system: HCC-2998 colon
KM12 colon = test system: KM12 colon

Compound	growth (SR leukemia)	growth (RPMI-8226 leukemia)	growth (OVCAR-8 ovarian)	growth (OVCAR-5 ovarian)	growth (OVCAR-4 ovarian)	growth (SK-OV-3 ovarian)	growth (IGROV1 ovarian)	growth (OVCAR-3 ovarian)	growth (HS 578T breast)	growth (NCI/ADR-RES ovarian)	growth (T-47D breast)	growth (BT-549 breast)	growth (MDA-MB-435 melanoma)	growth (SW-620 colon)	growth (MCF7 breast)	growth (HCT-116 colon)	growth (HCC-2998 colon)	growth (KM12 colon)
Cn1cc(-c2nc(-c3c[nH]c4ccncc34)cs2)c2cc(F)ccc21	-36.8% (active)	-36.5% (active)	-60.1% (active)	-91.1% (active)	-54.4% (active)	62.1% (inactive)	-87.2% (active)	-94.7% (active)	-44.9% (active)	-73.7% (active)	-52.2% (active)	69.6% (inactive)	-91% (active)	-65.7% (active)	-71.5% (active)	-95.4% (active)	-80.6% (active)	-95.1% (active)
O=C(COc1ccc(/C=C2\Oc3ccccc3C2=O)cc1)Nc1nccs1	0% (active)	40.4% (inactive)	41.8% (inactive)	91.8% (inactive)	90.3% (inactive)	125% (inactive)	-13.3% (active)	97.2% (inactive)	107% (inactive)	91.6% (inactive)	115% (inactive)	115% (inactive)	69.4% (inactive)	110% (inactive)	75.6% (inactive)	94.5% (inactive)	97.7% (inactive)	69.7% (inactive)
CC1=C2[C@@H](CC1)[C@]1(C)O[C@@](C(C)C)(C[C@H]1OC(=O)CO)[C@H]2OC(=O)CCCc1ccccc1	76.1% (inactive)	22.7% (inactive)	35.4% (inactive)	100% (inactive)	80% (inactive)	105% (inactive)	62.8% (inactive)	61.3% (inactive)	-4.02% (active)	44.8% (inactive)	25.3% (inactive)	53.3% (inactive)	78.7% (inactive)	77.3% (inactive)	82.4% (inactive)	68.7% (inactive)	84% (inactive)	60.9% (inactive)
CCC(C)C(N)C(=O)NC(CC(C)C)C(=O)N1CCCC1C(=O)NC(Cc1c[nH]c2ccccc12)C(=O)NC(CCCCN)C(=O)NC(Cc1c[nH]c2ccccc12)C(=O)N1CCCC1C(=O)NC(Cc1c[nH]c2ccccc12)C(=O)NC(Cc1c[nH]c2ccccc12)C(=O)N1CCCC1C(=O)NC(Cc1c[nH]c2ccccc12)C(=O)NC(CCCNC(=N)N)C(=O)NC(CCCNC(=N)N)C(N)=O (centres undefined)	10.9% (inactive)	75% (inactive)	75.5% (inactive)	98.8% (inactive)	119% (inactive)	109% (inactive)	58.4% (inactive)	101% (inactive)	105% (inactive)	92.1% (inactive)	108% (inactive)	109% (inactive)	95.9% (inactive)	108% (inactive)	121% (inactive)	95.3% (inactive)	101% (inactive)	63.7% (inactive)
O=c1[nH]c(CN2CCN(c3ccccc3)CC2)nc2c(Br)cc(Br)cc12	3.49% (active)	96.6% (inactive)	104% (inactive)	95.3% (inactive)	105% (inactive)	96.4% (inactive)	29.4% (inactive)	103% (inactive)	91.7% (inactive)	104% (inactive)	103% (inactive)	123% (inactive)	108% (inactive)	102% (inactive)	110% (inactive)	107% (inactive)	101% (inactive)	105% (inactive)
CN1CCN(Cc2ccc(NC(=O)c3cncc(C#Cc4c(N)ncc5cc(F)ccc45)c3)cc2C(F)(F)F)CC1	0.501% (active)	-14% (active)	28% (inactive)	43.7% (inactive)	54.4% (inactive)	82.6% (inactive)	15.1% (inactive)	76.3% (inactive)	31.8% (inactive)	10.3% (inactive)	77% (inactive)	56.6% (inactive)	26.4% (inactive)	-53.1% (active)	-75.9% (active)	-78.7% (active)	51.4% (inactive)	5.8% (active)
CC1(C)CC[C@]2(CO)CC[C@]3(C)[C@H](CC[C@@H]4[C@@]5(C)CC[C@H](O)C(C)(C)[C@@H]5CC[C@]43C)[C@H]2[C@H]1O	56.2% (inactive)	100% (inactive)	64.5% (inactive)	114% (inactive)	58.5% (inactive)	92.3% (inactive)	102% (inactive)	74.7% (inactive)	7.22% (active)	80.8% (inactive)	75.1% (inactive)	96.2% (inactive)	91.5% (inactive)	84.9% (inactive)	69.2% (inactive)	42.8% (inactive)	101% (inactive)	65.2% (inactive)
CCOC(=O)CC1CSC(N/N=C(/C)c2cccc(C(F)(F)F)c2)=N1 (centres undefined)	99.6% (inactive)	111% (inactive)	102% (inactive)	105% (inactive)	94.1% (inactive)	96.1% (inactive)	94.5% (inactive)	105% (inactive)	101% (inactive)	101% (inactive)	104% (inactive)	85.6% (inactive)	101% (inactive)	104% (inactive)	90.5% (inactive)	96.9% (inactive)	101% (inactive)	97.7% (inactive)
CS(=O)(=O)Nc1cc(-c2ccc3ncnc(Nc4cccc(Cl)c4)c3c2)cnc1Cl	0.413% (active)	-44.8% (active)	16.4% (inactive)	7.66% (active)	13.7% (inactive)	-28.4% (active)	-25.7% (active)	-10.7% (active)	-13.6% (active)	19.2% (inactive)	-22.9% (active)	-15.5% (active)	8.58% (active)	11.5% (inactive)	5.3% (active)	-26.9% (active)	2.63% (active)	5.4% (active)
O=C(Nc1cccc(Cl)c1)Oc1c(Cl)c(Cl)c(Cl)c(Cl)c1Cl	96.3% (inactive)	95.4% (inactive)	98.9% (inactive)	95.2% (inactive)	89% (inactive)	85% (inactive)	87.8% (inactive)	101% (inactive)	82.8% (inactive)	103% (inactive)	80.1% (inactive)	88.5% (inactive)	98.7% (inactive)	100% (inactive)	84.9% (inactive)	95.7% (inactive)	119% (inactive)	102% (inactive)
Cc1ccc(S(=O)(=O)c2nc(-c3ccccc3)oc2S(C)=O)cc1 (centres undefined)	-26.8% (active)	-51.3% (active)	2.01% (active)	45% (inactive)	37.3% (inactive)	83.6% (inactive)	-50.6% (active)	-89.3% (active)	78.9% (inactive)	70.1% (inactive)	-49% (active)	27.5% (inactive)	37% (inactive)	-55.4% (active)	-20% (active)	-20.3% (active)	70.5% (inactive)	49.8% (inactive)
O=C(Nc1ccccc1C(F)(F)F)C1=NCCCCN1	102% (inactive)	99.6% (inactive)	99.9% (inactive)	94.7% (inactive)	99% (inactive)	108% (inactive)	101% (inactive)	101% (inactive)	99.8% (inactive)	103% (inactive)	101% (inactive)	105% (inactive)	100% (inactive)	92.9% (inactive)	99.7% (inactive)	99.5% (inactive)	102% (inactive)	102% (inactive)
CN1CCN(Cc2ccc(NC(=O)c3cc(C#Cc4cnc(N)c5ncccc45)n(C)n3)cc2C(F)(F)F)CC1	2.23% (active)	69.2% (inactive)	69.4% (inactive)	140% (inactive)	114% (inactive)	111% (inactive)	113% (inactive)	119% (inactive)	25% (inactive)	96% (inactive)	101% (inactive)	117% (inactive)	102% (inactive)	88.1% (inactive)	39.7% (inactive)	96.1% (inactive)	128% (inactive)	87.8% (inactive)
COc1ccc(-c2nc3cc(C(=O)NC4CCCCC4)ccc3n2C2CCCCC2)cc1	51.2% (inactive)	79.2% (inactive)	107% (inactive)	85.6% (inactive)	86.6% (inactive)	98.7% (inactive)	101% (inactive)	89.1% (inactive)	105% (inactive)	90.7% (inactive)	87.6% (inactive)	94.9% (inactive)	99.4% (inactive)	101% (inactive)	85.2% (inactive)	87.1% (inactive)	91.8% (inactive)	68.6% (inactive)
COc1ccc(S(=O)(=O)N(C)c2oc(-c3ccc(Cl)cc3)nc2C#N)cc1	29.3% (inactive)	69.7% (inactive)	96% (inactive)	94.6% (inactive)	76.4% (inactive)	91.2% (inactive)	77.7% (inactive)	82.2% (inactive)	64.9% (inactive)	58.6% (inactive)	74.5% (inactive)	74.7% (inactive)	-3.32% (active)	43.3% (inactive)	52.5% (inactive)	72% (inactive)	76.2% (inactive)	56.6% (inactive)
O=C(Nc1ncc(Cc2ccccc2)s1)c1cc(-c2ccccc2)nc2ccccc12	105% (inactive)	95.7% (inactive)	98.4% (inactive)	98.6% (inactive)	108% (inactive)	96.7% (inactive)	87.3% (inactive)	104% (inactive)	92.6% (inactive)	87.8% (inactive)	91.7% (inactive)	99.3% (inactive)	104% (inactive)	96.2% (inactive)	91.1% (inactive)	95.3% (inactive)	99.2% (inactive)	105% (inactive)
C=C1C(=O)O[C@H]2[C@H]1CC/C(CNC(=O)/C=C/c1cc(OC)c(OC)c(OC)c1)=C\CC[C@@]1(C)O[C@@H]21	-13.8% (active)	-5.59% (active)	5.04% (active)	15.9% (inactive)	14.7% (inactive)	64.6% (inactive)	17.8% (inactive)	-57.5% (active)	24.2% (inactive)	76.7% (inactive)	-65% (active)	-17.8% (active)	-60.3% (active)	-21.6% (active)	-8.09% (active)	-65.6% (active)	-79% (active)	38.8% (inactive)
Nc1ncc(-c2ccc3ncnc(N4CCc5ccc(Cl)cc54)c3c2)cn1	-10.6% (active)	-35.6% (active)	4.28% (active)	7.02% (active)	2.15% (active)	-22.2% (active)	-47.7% (active)	3.17% (active)	-24.5% (active)	3.68% (active)	-7.59% (active)	-25% (active)	7.35% (active)	0.122% (active)	10.6% (inactive)	-30.6% (active)	5.87% (active)	6.87% (active)
